# Assay results taken from PubChem BioAssay.
# The source made the active and inactive calls. Unless noted, how the calls were made is not given here.
# Legend:
# [1] = test system: Wnt5a (protein binding on small-molecule microarray); assay: Wnt5a binders on small-molecule microarray, primary screen, biophysical, 635/667 nm fluorescence (AID 1142); settings: 635 nm fluorescence, higher = more signal;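 further: fluorescence read at 667 nm with signal to noise per printed feature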
# [2] = cell viability in Huh7 cells, primary screen, cytotoxicity control for HCV replication inhibitor project, CellTiter-Glo luminescence, basal, 48 h (AID 1143); settings: Huh7 HCV replicon, higher = more signal, called active from +8 up or from −8 down;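 further: Huh7 hepatoma cells carrying a hepatitis C replication reporter with no stimulus; test concentration not given here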
# [3] = P. aeruginosa biofilm formation inhibitors, primary screen, PAO1 strain, BacTiter-Glo luminescence, LB-PBS (AID 1144); settings: 12 h, higher = more signal
# [4] = CREB reporter modulators without forskolin, primary screen, cell-based, PC12, CRE-LacZ reporter, unstimulated (AID 1145); settings: no forskolin, luminescence, 4.5 h, higher = more signal, called active from +8 up or from −8 down
# [5] = CREB reporter modulators under forskolin, primary screen, cell-based, PC12, CRE-LacZ reporter, forskolin-stimulated (AID 1146); settings: luminescence, 4.5 h, higher = more signal, called active from +8 up or from −8 down;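 further: PC12 cells with 6xCRE LacZ reporter stimulated by forskolin 10 µM; beta-galactosidase reporter signal reflecting CREB driven transcription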
# [6] = molecular target: Streptavidin (Streptomyces avidinii) (UniProt P22629); assay: streptavidin binders on small-molecule microarray, primary screen, artefact control for SMM compound annotation, biophysical, 635/667 nm fluorescence (AID 1147); settings: streptavidin binding, higher = more signal;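 further: signal reflects streptavidin binding to arrayed compounds as a control protein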
# Streptavidin (Streptomyces avidinii), sequence (P22629 whole entry, looked up): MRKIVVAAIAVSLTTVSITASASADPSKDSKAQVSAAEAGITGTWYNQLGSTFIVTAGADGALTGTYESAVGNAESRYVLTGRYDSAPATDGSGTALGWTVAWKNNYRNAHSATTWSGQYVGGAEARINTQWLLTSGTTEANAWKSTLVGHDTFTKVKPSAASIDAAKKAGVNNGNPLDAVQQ
# [7] = small-molecule binders of probe aInhba, primary screen, biochemical, small-molecule microarray, 635/667 nm fluorescence (AID 1148); settings: higher = more signal;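 further: score merges 667nm spot fluorescence with signal-to-noise for antibody binding to printed compounds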
# Torsin-1A (Homo sapiens) [8] = molecular target: Torsin-1A (Homo sapiens) (UniProt O14656); assay: torsin A binders from cell lysate, primary screen, small-molecule microarray, wild-type, 635/667 nm (AID 1149); settings: COS7 hTOR1A-WT lysate, 635 nm fluorescence, higher = more signal
# Torsin-1A (Homo sapiens), sequence (O14656 whole entry, looked up): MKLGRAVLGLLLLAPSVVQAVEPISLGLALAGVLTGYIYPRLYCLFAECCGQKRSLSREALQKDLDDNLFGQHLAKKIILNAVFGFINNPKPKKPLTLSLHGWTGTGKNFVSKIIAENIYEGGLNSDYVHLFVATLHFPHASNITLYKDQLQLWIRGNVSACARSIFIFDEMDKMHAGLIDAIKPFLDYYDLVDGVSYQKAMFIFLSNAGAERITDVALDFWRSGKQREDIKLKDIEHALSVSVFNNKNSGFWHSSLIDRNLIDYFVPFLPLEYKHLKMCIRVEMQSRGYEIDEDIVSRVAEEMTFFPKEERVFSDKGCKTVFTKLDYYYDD
# Torsin-1A (Homo sapiens) [9] = molecular target: Torsin-1A (Homo sapiens) (UniProt O14656); assay: small-molecule binders of mutant TOR1A in lysate, primary screen, cell lysate, small-molecule microarray, COS7 lysate, 635/667 nm fluorescence (AID 1150); settings: COS7 hTOR1A mutant lysate, 635 nm fluorescence, higher = more signal;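 further: score pools 667 nm emission and signal to noise measuring lysate protein binding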
# [10] = test system: Sonic hedgehog protein (Shh); assay: small-molecule binders of Shh protein, primary screen, biochemical, small-molecule microarray, 635/667 nm fluorescence (AID 1151); settings: small-molecule microarray binding, 635 nm fluorescence; higher = more signal;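 further: Shh protein binding to compounds spotted on small-molecule microarray slides; score combines spot fluorescence intensity with signal-to-noise across triplicate slides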
# [11] = E. coli DRC41 culture turbidity changes, primary screen, E. coli filamentation inducer project, strain DRC41, OD650, 48 h (AID 1152);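 further: E. coli MC1000 strain DRC41 lacking acrAB efflux pump and sulA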; settings: E. coli DRC41 (acrAB sulA), higher = more signal, called active from +8 up or from −8 down
# [12] = small-molecule binders of probe aLefty1, primary screen, biochemical, small-molecule microarray, 635/667 nm fluorescence (AID 1153); settings: higher = more signal;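 further: score merges spot fluorescence with signal-to-noise ratio from the scanned slide images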
# [13] = PSAC antagonists in infected red cells, primary screen, cell-based, P. falciparum Indochina, OD700, 1 h (AID 1154); settings: P. falciparum Indochina infected RBC osmotic lysis, higher = more signal, called active from +8 up or from −8 down
# [14] = PSAC antagonists in infected red cells, primary screen, cell-based, P. falciparum Indochina, OD700, 2 h (AID 1155);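 further: lysis reports solute entry through the parasite surface anion channel PSAC; channel blockers reduce lysis of infected cells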; settings: P. falciparum Indochina infected erythrocytes, osmotic lysis OD700; higher = more signal, called active from +8 up or from −8 down
# [15] = osmotic lysis modulators in infected erythrocytes, primary screen, PSAC antagonist project, cell-based, P. falciparum Indochina, OD700, 3 h (AID 1156); settings: higher = more signal, called active from +8 up or from −8 down
# [16] = PSAC antagonists in infected red cells, primary screen, cell-based, P. falciparum Indochina, OD700, 18 h (AID 1157); settings: P. falciparum Indochina infected erythrocytes, osmotic lysis OD700, 18 h; higher = more signal, called active from +8 up or from −8 down
# [17] = modulators of S6 phosphorylation in cells, primary screen, cell-based, A549, cytoblot, luminescence, serum-stimulated (AID 1158); settings: A549 phospho-S6 cytoblot, 5 h, higher = more signal;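 further: serum-stimulated A549 lung adenocarcinoma cells; signal is phosphorylated S6 detected by cytoblot immunostaining with HRP secondary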
# [18] = molecular target: NADPH oxidase 2 (Homo sapiens) (UniProt P04839); assay: NOX2-dependent H2O2 signal modulators, primary screen, NOX inhibitor project, cell-based, HEK293-NOX2, PMA-stimulated, Amplex Red fluorescence (AID 1159); settings: 45 min, higher = more signal, called active from +8 up or from −8 down; further: test concentration not given here
# NADPH oxidase 2 (Homo sapiens), sequence (P04839 whole entry, looked up): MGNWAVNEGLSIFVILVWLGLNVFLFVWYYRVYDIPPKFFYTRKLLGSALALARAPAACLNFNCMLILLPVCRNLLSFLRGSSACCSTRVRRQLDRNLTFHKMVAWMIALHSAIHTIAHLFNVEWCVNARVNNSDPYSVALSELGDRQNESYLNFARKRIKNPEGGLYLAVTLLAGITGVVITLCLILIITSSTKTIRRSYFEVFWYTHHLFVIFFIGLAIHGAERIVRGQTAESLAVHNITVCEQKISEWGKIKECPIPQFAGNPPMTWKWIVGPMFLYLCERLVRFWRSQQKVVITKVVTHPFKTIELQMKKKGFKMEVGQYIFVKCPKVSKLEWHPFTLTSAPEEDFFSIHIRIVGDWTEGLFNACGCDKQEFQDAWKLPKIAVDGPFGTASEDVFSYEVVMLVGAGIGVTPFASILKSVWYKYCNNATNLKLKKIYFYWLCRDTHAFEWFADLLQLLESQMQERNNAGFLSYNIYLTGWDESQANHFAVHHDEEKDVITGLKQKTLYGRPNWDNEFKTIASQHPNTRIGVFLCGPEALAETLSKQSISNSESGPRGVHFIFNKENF
# [19] = molecular target: NADPH oxidase 4 (Homo sapiens) (UniProt Q9NPH5); assay: NOX4-dependent H2O2 signal modulators, primary screen, NOX inhibitor project, cell-based, HEK293-NOX4, tetracycline-induced, Amplex Red fluorescence (AID 1160); settings: 45 min, higher = more signal, called active from +8 up or from −8 down
# NADPH oxidase 4 (Homo sapiens), sequence (Q9NPH5 whole entry, looked up): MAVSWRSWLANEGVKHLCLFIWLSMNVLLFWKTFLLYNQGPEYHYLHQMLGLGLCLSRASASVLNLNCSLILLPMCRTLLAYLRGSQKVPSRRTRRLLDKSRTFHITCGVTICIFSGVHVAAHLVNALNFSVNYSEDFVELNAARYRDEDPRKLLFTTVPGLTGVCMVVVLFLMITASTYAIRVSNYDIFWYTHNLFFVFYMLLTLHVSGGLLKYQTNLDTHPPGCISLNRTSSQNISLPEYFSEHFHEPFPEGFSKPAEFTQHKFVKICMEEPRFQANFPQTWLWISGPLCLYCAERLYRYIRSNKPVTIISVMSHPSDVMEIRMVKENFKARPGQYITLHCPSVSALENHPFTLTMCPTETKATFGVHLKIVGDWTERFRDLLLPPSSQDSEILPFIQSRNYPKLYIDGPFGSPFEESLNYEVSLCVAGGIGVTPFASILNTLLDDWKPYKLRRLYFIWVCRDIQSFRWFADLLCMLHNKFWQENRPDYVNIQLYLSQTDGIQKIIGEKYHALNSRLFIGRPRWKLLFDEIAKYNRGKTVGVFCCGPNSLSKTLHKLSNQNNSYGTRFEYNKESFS
# [20] = molecular target: NADPH oxidase 5 (Homo sapiens) (UniProt Q96PH1); assay: NOX5-dependent H2O2 signal modulators, primary screen, NOX inhibitor project, cell-based, HEK293-NOX5, Amplex Red fluorescence (AID 1161); settings: HEK293-NOX5, ionomycin, 45 min, higher = more signal
# NADPH oxidase 5 (Homo sapiens), sequence (Q96PH1 whole entry, looked up): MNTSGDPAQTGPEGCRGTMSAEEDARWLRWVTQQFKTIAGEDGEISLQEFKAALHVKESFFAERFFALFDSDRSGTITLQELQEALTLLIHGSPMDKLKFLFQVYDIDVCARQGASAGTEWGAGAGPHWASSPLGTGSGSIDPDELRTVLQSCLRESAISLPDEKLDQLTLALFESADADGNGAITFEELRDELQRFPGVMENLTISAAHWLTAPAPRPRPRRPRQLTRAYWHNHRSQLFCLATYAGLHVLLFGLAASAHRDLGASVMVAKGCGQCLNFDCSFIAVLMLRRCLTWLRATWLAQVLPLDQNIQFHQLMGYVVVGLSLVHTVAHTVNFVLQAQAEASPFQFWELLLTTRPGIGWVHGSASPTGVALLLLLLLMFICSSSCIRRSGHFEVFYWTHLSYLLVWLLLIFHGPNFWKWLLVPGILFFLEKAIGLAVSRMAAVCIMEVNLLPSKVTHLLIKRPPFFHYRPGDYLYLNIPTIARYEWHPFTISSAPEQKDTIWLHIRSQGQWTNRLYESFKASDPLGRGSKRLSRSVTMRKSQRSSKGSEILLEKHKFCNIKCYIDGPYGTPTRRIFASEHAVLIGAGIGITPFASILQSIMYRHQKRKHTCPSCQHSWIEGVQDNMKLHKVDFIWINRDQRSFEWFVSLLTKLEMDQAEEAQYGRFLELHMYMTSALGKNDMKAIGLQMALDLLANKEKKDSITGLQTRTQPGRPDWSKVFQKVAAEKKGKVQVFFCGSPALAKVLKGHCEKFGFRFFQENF
Structure (SMILES),composite z-score [1],z-score [2],z-score [3],z-score [4],z-score [5],composite z-score [6],composite z-score [7],composite z-score (Torsin-1A (Homo sapiens) [8]),composite z-score (Torsin-1A (Homo sapiens) [9]),composite z-score [10],z-score [11],composite z-score [12],z-score [13],z-score [14],z-score [15],z-score [16],z-score [17],z-score [18],z-score [19],z-score [20]
C[C@@H]1CC[C@H]2C(=O)O[C@@H](CN=[N+]=[N-])CN2[C@H]1c1ccc(Br)cc1,-0.0229,-3.67 (inactive),-0.608 (inactive),3.37 (inactive),-0.833 (inactive),0.414,-0.179,0.48,0.581,0.888,-2.31 (inactive),-0.35,25.4 (active),8.11 (active),1.59 (inactive),2.16 (inactive),0.476,-3.99 (inactive),-3.91 (inactive),-0.668
COC(=O)CC=C[C@@H](C)[C@@H](C=NOC[C@@H](C)[C@H](OCc1ccccc1)C(C)C)NS(=O)(=O)c1ccc(C)cc1,-0.122,-0.7 (inactive),0.904 (inactive),2.87 (inactive),0.447 (inactive),-0.784,-0.29,0.331,0.0147,0.587,-0.795 (inactive),-0.0011,2.91 (inactive),0.988 (inactive),1.2 (inactive),0.808 (inactive),-0.222,0.787 (inactive),-0.183 (inactive),-1.19
CCOC(=O)CCN1C(=O)[C@H]2[C@H]3[C@H](O)[C@H](O)CC(=NOCC(C)C)[C@@H]3CC[C@H]2C1=O,0.0707,-1.76 (inactive),-0.123 (inactive),0.424 (inactive),-0.209 (inactive),-0.483,-0.0986,2.79,2.77,1.1,-0.214 (inactive),-0.0051,6.67 (inactive),0.232 (inactive),-0.0758 (inactive),0.134 (inactive),-0.651,0.913 (inactive),0.783 (inactive),0.295
CC1(C)O[C@H]2O[C@H]([C@H](O)CON=C3[C@H]4CCn5c(=O)n(-c6ccccc6)c(=O)n5[C@H]4[C@H](O)[C@@H]4O[C@H]34)[C@H](O)[C@H]2O1,0.0179,-0.279 (inactive),-0.295 (inactive),0.494 (inactive),0.771 (inactive),0.0676,-0.154,0.43,-0.0174,-0.217,-0.169 (inactive),-0.0375,0.246 (inactive),0.282 (inactive),0.267 (inactive),0.343 (inactive),-0.693,0.197 (inactive),0.0828 (inactive),-0.47
COC(=O)CC=C[C@@H](C)[C@@H](C=NOC(C)CN1CCCCc2nc(C)c(C)cc21)NS(=O)(=O)c1ccc(C)cc1 (stereo not given in full),0.104,0.453 (inactive),0.89 (inactive),-0.882 (inactive),0.877 (inactive),-0.343,-0.0221,1.05,0.705,0.56,0.599 (inactive),0.236,-0.193 (inactive),0.36 (inactive),0.151 (inactive),0.0733 (inactive),-0.134,-0.397 (inactive),0.339 (inactive),0.266
C[C@@H]1C=CCC(=O)OC[C@H](C)C(=O)N[C@@H](Cc2ccccc2)C(=O)OC1,0.033,-3.11 (inactive),-1.23 (inactive),1.43 (inactive),-0.846 (inactive),-0.0535,-0.0736,0.519,0.59,0.638,-0.596 (inactive),-0.0287,0.296 (inactive),-0.506 (inactive),-0.307 (inactive),-1.2 (inactive),0.826,-0.348 (inactive),-0.928 (inactive),-0.396
C[C@@H]1CC[C@H]2C(=O)O[C@@H](COc3ccc(C(C)(C)C)cc3)CN2[C@H]1c1ccc(Br)cc1,0.0114,-0.0293 (inactive),0.0807 (inactive),0.345 (inactive),0.213 (inactive),0.0826,-0.0523,0.159,-0.0416,0.526,-0.113 (inactive),-0.103,1.25 (inactive),0.937 (inactive),-0.897 (inactive),0.588 (inactive),-0.261,-0.271 (inactive),0.562 (inactive),0.257
C[C@@H](c1ccccc1)N1C(=O)[C@H]2[C@H]3[C@H](O)[C@H](O)CC(=NOCc4ccccc4)[C@@H]3CC[C@H]2C1=O,0.0765,0.039 (inactive),1.01 (inactive),0.242 (inactive),-0.166 (inactive),0.665,-0.0762,-0.407,-0.325,-0.742,-1.42 (inactive),0.426,2.92 (inactive),0.117 (inactive),0.826 (inactive),0.479 (inactive),-0.547,-0.666 (inactive),0.115 (inactive),0.12
C[C@@H](c1ccccc1)N1C(=O)[C@H]2[C@H]3[C@H](O)[C@H](O)CC(=NOC[C@@H](O)COCc4ccco4)[C@H]3CC[C@H]2C1=O,-0.0017,0.523 (inactive),1 (inactive),1.5 (inactive),0.81 (inactive),-0.304,-0.253,3.17,2.95,1.65,-0.309 (inactive),-0.201,2.04 (inactive),-0.0645 (inactive),0.33 (inactive),0.332 (inactive),-0.632,-1.37 (inactive),0.529 (inactive),0.122
